Test results reported in PubChem BioAssay (NCATS).
Results filed as inconclusive are left out. Unless noted, calls come from the whole dose curve; as a rule, active = well fitted curve in either direction with a large enough effect (not every such curve was filed as active); inconclusive = small, poorly fitted or top-dose-only effect, or another doubt; inactive = flat fitted curve, though single readings scatter.

What was measured:
[1] = AP1 Signaling Pathway (AID 357); conditions: ME-180 AP-1-bla reporter, EGF-induced, beta-lactamase ratio, 5 h; at 17.2 µM (top of the series) unless noted;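 note: ME-180 reporter cells stimulated with EGF at its EC50 level; % is set by controls: 0 for no effect and ±100 for the full control effect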
Outline: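 Cells are seeded overnight, exposed to compound titrations and an EC50 level of EGF for 5 hours at 37 °C, then loaded with CCF4 dye for 2.5 hours. Beta-lactamase activity under the AP-1 element is read as a blue/green ratio.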

[2] = Stat Signaling Pathway (AID 446); conditions: ME-180 (cervical carcinoma) SIE beta-lactamase reporter, IL-6 stimulated, 5 h; at 17.2 µM (top of the series) unless noted;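 note: ME-180 cervical cancer cells given 40 pM IL-6 alongside compound; SIE-controlled beta-lactamase reporter measured as 460/530 nm FRET emission ratio; % is set by controls: 0 for no effect and ±100 for the full control effect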
Outline: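 FRET read-out (405 nm excitation, 460/530 nm emission) of a beta-lactamase reporter under a STAT-inducible element in ME-180 cervical carcinoma cells. Cells with compound receive 40 pM IL-6 for 5 h. Values are normalised to AC90 stimulation and AC90 JAK-inhibitor controls.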

[3] = target: Glucocorticoid receptor (Homo sapiens) (UniProt P04150); experiment: GR-GFP Redistribution (AID 450;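 active = compounds whose dose series gives a full or clear partial fitted curve of increased nuclear translocation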; note: potency is the fitted concentration of half-maximal effect)
Chain of Glucocorticoid receptor (Homo sapiens) (P04150 whole entry, looked up): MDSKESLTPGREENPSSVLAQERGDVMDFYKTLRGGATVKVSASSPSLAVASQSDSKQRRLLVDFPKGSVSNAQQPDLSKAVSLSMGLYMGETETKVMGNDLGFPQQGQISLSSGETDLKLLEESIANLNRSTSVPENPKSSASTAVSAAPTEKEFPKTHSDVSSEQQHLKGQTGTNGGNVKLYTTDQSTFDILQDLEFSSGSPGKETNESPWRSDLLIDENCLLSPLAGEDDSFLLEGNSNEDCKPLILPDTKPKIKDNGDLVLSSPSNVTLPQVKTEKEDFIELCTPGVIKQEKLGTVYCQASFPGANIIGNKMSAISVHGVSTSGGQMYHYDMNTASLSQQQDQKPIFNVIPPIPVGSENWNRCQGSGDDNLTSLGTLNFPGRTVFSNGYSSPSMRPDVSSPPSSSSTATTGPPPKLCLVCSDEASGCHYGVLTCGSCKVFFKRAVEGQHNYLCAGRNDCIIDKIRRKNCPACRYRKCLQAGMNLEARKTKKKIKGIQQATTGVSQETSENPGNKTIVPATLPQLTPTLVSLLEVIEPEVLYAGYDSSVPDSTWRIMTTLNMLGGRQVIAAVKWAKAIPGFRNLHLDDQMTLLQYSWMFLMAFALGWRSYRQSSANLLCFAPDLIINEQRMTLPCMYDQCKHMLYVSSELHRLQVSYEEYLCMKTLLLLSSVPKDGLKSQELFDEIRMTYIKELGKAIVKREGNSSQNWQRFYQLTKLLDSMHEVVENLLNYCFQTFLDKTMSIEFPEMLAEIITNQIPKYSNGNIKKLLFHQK

N#Cc1nc(COc2ccccc2Cl)oc1NCc1ccc(F)cc1
inactive: activity change, negative = inhibition [1] -5.24% | activity, negative = inhibition [2] -20.3% | Potency [3] > 20.6 µM

COc1ccc(CCn2c(=N)c(C(=O)NCc3ccco3)cc3c(=O)n4ccccc4nc32)cc1
inactive: activity change, negative = inhibition [1] -1.64% | activity, negative = inhibition [2] 2.96% | Potency [3] > 20.6 µM

CC(=O)NC1(C(F)(F)F)C(=O)Nc2c1c(=O)n(C)c(=O)n2C (configuration not stated)
inactive: activity change, negative = inhibition [1] 21.1% | activity, negative = inhibition [2] 0.854% | Potency [3] > 20.6 µM

Nc1ccc2oc(-c3cc(Br)ccc3Cl)nc2c1
inactive: activity change, negative = inhibition [1] -29.4% | activity, negative = inhibition [2] 0.658% | Potency [3] > 20.6 µM

COCCCNC(=O)c1c(N)n(/N=C/c2cccs2)c2nc3ccccc3nc12
inactive: activity change, negative = inhibition [1] 24.9% | activity, negative = inhibition [2] 21.4% | Potency [3] > 20.6 µM

CCn1c(SCC(=O)N2CCOCC2)nc2sc3c(c2c1=O)CCCC3
inactive: activity change, negative = inhibition [1] -8.7% | activity, negative = inhibition [2] -6.44% | Potency [3] > 20.6 µM

COc1cccc(NC(=O)C2CC(=O)n3cnnc3S2)c1 (configuration not stated)
inactive: activity change, negative = inhibition [1] -17.5% | activity, negative = inhibition [2] -7.33% | Potency [3] > 20.6 µM

Cc1ccc(SCc2c(C#N)c3ccccc3n2C)cc1
inactive: activity change, negative = inhibition [1] -29.6% | activity, negative = inhibition [2] -15.3% | Potency [3] > 20.6 µM

C=CCNc1nnc(SC2CC(=O)N(c3ccc(OC)cc3)C2=O)s1 (configuration not stated)
inactive: activity change, negative = inhibition [1] -11.6% | activity, negative = inhibition [2] -1.82% | Potency [3] > 20.6 µM

COC(=O)c1ccc(Oc2nc3ccccc3n3c(C)nnc23)cc1
inactive: activity change, negative = inhibition [1] 13% | activity, negative = inhibition [2] 4.74% | Potency [3] > 20.6 µM

N#Cc1cc(Oc2cccc3cccnc23)c(-n2nnc3ccccc32)cc1C#N
inactive: activity change, negative = inhibition [1] 11.4% | activity, negative = inhibition [2] 11.7% | Potency [3] > 20.6 µM

CCOC(=O)C1=C(CSc2nc(-c3ccncc3)ccc2C#N)OC(N)=C(C#N)C1c1cccnc1 (configuration not stated)
inactive: activity change, negative = inhibition [1] 20.1% | activity, negative = inhibition [2] -14.4% | Potency [3] > 20.6 µM

COc1ccc(Nc2oc(-c3cccs3)nc2C#N)cc1
inactive: activity change, negative = inhibition [1] -23.7% | activity, negative = inhibition [2] -1.34% | Potency [3] > 20.6 µM

CC1CCN(c2[nH]c(=S)c(C#N)c3c2CCCC3)CC1
inactive: activity change, negative = inhibition [1] 10.9% | activity, negative = inhibition [2] -15.1% | Potency [3] > 20.6 µM

CCN(CC)c1ccc(C2Nc3cccc4cccc(c34)N2)c(O)c1
inactive: activity change, negative = inhibition [1] -17.3% | activity, negative = inhibition [2] -17.7% | Potency [3] > 20.6 µM

CCOC(=O)c1[nH]c2ccc(OC)cc2c1NC(=O)CCN1CCN(Cc2ccccc2)CC1
inactive: activity change, negative = inhibition [1] -6.55% | activity, negative = inhibition [2] 4.87% | Potency [3] > 20.6 µM

COc1ccc(CCn2c(=N)c(C(=O)NCc3ccco3)cc3c(=O)n4ccccc4nc32)cc1OC
inactive: activity change, negative = inhibition [1] -14.6% | activity, negative = inhibition [2] -2.08% | Potency [3] > 20.6 µM

CC1(C)Cc2c(c(-c3ccco3)[nH]c(=O)c2C#N)CS1
inactive: activity change, negative = inhibition [1] -2.31% | activity, negative = inhibition [2] 11.6% | Potency [3] > 20.6 µM

C=CCN=C(NC#N)SCCc1ccccc1
inactive: activity change, negative = inhibition [1] -4.76% | activity, negative = inhibition [2] 5.61% | Potency [3] > 20.6 µM

CCC12CN3CC(CC)(CN(C1)C3c1c(O)ccc3ccccc13)C2=O (configuration not stated)
inactive: activity change, negative = inhibition [1] 2.68% | activity, negative = inhibition [2] -7.82% | Potency [3] > 20.6 µM

OCCN(CCO)c1ncnc2c1sc1nc(N3CCOCC3)c3c(c12)CCCC3
inactive: activity change, negative = inhibition [1] -27.6% | activity, negative = inhibition [2] -21.5% | Potency [3] > 20.6 µM

CCCCCCCCCCCCCCCC(O)C(N)CO (configuration not stated)
inactive: activity change, negative = inhibition [1] -23.5% | activity, negative = inhibition [2] 7.16% | Potency [3] > 20.6 µM

CCOC(=O)c1nc2nc(C)c(Cl)c(=O)n2[nH]1
inactive: activity change, negative = inhibition [1] -6.21% | activity, negative = inhibition [2] 5.64% | Potency [3] > 20.6 µM

CCCSc1nnc2n(C)c(=O)c3c4c(sc3n12)CCC4
inactive: activity change, negative = inhibition [1] -1.82% | activity, negative = inhibition [2] -5.35% | Potency [3] > 20.6 µM

Cc1ccc(S(=O)(=O)N2CCC(N3CCCCCC3)CC2)cc1
inactive: activity change, negative = inhibition [1] 15.1% | activity, negative = inhibition [2] 10.2% | Potency [3] > 20.6 µM

Cc1c(O)c(CN2CCCCC2)cc2c3c(c(=O)oc12)CCC3
inactive: activity change, negative = inhibition [1] 6.76% | activity, negative = inhibition [2] -1.68% | Potency [3] > 20.6 µM

CCOC(=O)c1[nH]c2cc(OC)c(OC)cc2c1NC(=O)C(C)N1CCN(Cc2ccccc2)CC1 (configuration not stated)
inactive: activity change, negative = inhibition [1] -21.5% | activity, negative = inhibition [2] -4.92% | Potency [3] > 20.6 µM

CC(C)C1=C2OC(N)=C(C#N)C(C#N)=C2C(C)CC1 (configuration not stated)
inactive: activity change, negative = inhibition [1] -2.44% | activity, negative = inhibition [2] 5.25% | Potency [3] > 20.6 µM

CCOc1ccc2c(C)nc(NC3=NC(C)(C)C=C(C)N3)nc2c1
inactive: activity change, negative = inhibition [1] 26.3% | activity, negative = inhibition [2] 25.6% | Potency [3] > 20.6 µM

CCO/C(C)=N/n1c2nc3ccccc3nc2c2c(=O)n(Cc3ccccc3Cl)c(C)nc21
inactive: activity change, negative = inhibition [1] -30% | activity, negative = inhibition [2] -8.13% | Potency [3] > 20.6 µM

COc1cccc(C(=O)NCC(=O)n2nc(C)cc2C)c1
inactive: activity change, negative = inhibition [1] 23.4% | activity, negative = inhibition [2] 16.7% | Potency [3] > 20.6 µM

CN(C)CCCOC(=O)c1ccc(Cl)cc1Cl
inactive: activity change, negative = inhibition [1] 13.3% | activity, negative = inhibition [2] 2.76% | Potency [3] > 20.6 µM

CCOC(=O)C1=C(CSc2nc3c(cc2C#N)CCC3)OC(N)=C(C#N)C1c1ccccc1 (configuration not stated)
inactive: activity change, negative = inhibition [1] 0.107% | activity, negative = inhibition [2] -16.4% | Potency [3] > 20.6 µM

COc1ccc(Cn2c(N)c(C#N)c3nc4ccccc4nc32)cc1OC
inactive: activity change, negative = inhibition [1] -3.62% | activity, negative = inhibition [2] 11.6% | Potency [3] > 20.6 µM
